Measurements: PubChem BioAssay (EPA / NIEHS)
Several values for one entry are separate records, joined by “and”; a condition that tells them apart may be missing. Equal values may be shown once. The source holds several records for some structures; these can differ, active in one and inactive in another. Activity calls are given as the source filed them. The calls were made as follows: active = hit-call score of the fitted dose curve at least 0.9, where 1 is the maximum; inactive = score below 0.9.

Assays:
[1] = ATG_CRE_CIS: Attagene CIS-FACTORIAL HepG2 Assay for human cAMP Responsive Element (CRE) binding protein 3 (AID 2282926); details: HepG2 CRE cis-reporter, Attagene multiplexed mRNA; actives raise or lower the signal
How it was run: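 Capillary electrophoresis of 6-FAM-labelled, HpaI-digested PCR products quantified reporter transcripts. These came from HepG2 transiently transfected with cis-element reporters and exposed to test chemicals for 24 hours, with DMSO defining baseline activity.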

[2] = molecular target: CCAAT/enhancer-binding protein beta (Homo sapiens) (UniProt P17676); experiment: ATG_C_EBP_CIS: Attagene CIS-FACTORIAL HepG2 Assay for human CCAAT/Enhancer Binding Protein (C/EBP) beta (AID 2282927); details: HepG2 Attagene cis-factorial transcription factor reporter; actives raise or lower the signal
How it was run: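 Transiently transfected HepG2 (MRTU library, endogenous TF-driven promoters); 24 h dosing; total RNA → oligo(dT) RT → PCR → 6-FAM primer extension → HpaI digest → CE; fit bidirectionally vs DMSO.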

[3] = ATG_CMV_CIS: Attagene CIS-FACTORIAL HepG2 Assay for human CMV (Internal Marker) (AID 2282928); details: HepG2 CMV promoter reporter, transcription factor profiling; actives raise or lower the signal;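 also: endpoint acts as a background internal control marker rather than a target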
How it was run: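 Reporter transcripts from transfected HepG2 cells are isolated after 24 h of chemical dosing, reverse-transcribed and amplified. Fragments labeled with 6-FAM are cut with HpaI and quantified by capillary electrophoresis; DMSO defines baseline.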

[4] = ATG_DR4_LXR_CIS: Attagene CIS-FACTORIAL HepG2 Assay for human Liver X Receptor (LXR), DR4 submotif (AID 2282929); details: HepG2 Attagene DR4 cis-reporter, mRNA transcription; actives raise or lower the signal
How it was run: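 The endpoint is DR4-element-driven reporter transcripts after 24 h chemical exposure of transfected HepG2 cells. These were measured via RT-PCR and capillary electrophoresis, and gain or loss of signal was fitted relative to DMSO controls.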

[5] = molecular target: Aryl hydrocarbon receptor (Homo sapiens) (UniProt P35869); experiment: ATG_Ahr_CIS: Attagene CIS-FACTORIAL HepG2 Assay for human Aryl Hydrocarbon Receptor (Ahr) (AID 2282930); details: HepG2 AhR cis-factorial reporter transcription; actives raise or lower the signal
How it was run: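 Read-out: reporter mRNA quantified by RT-PCR with fluorescent primer extension and capillary electrophoresis. Human HepG2 liver cells carried transfected cis-promoter reporter units and were exposed to chemical for 24 h; gain or loss fitted relative to DMSO.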

[6] = ATG_AP_1_CIS: Attagene CIS-FACTORIAL HepG2 Assay for human Activator Protein 1 (AP-1) (AID 2282931); details: HepG2 Attagene cis-factorial AP-1 reporter mRNA; actives raise or lower the signal
How it was run: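 Readout is reporter transcript level from endogenous transcription factor activity, quantified by RT-PCR with fluorescent primer extension and capillary electrophoresis. Transiently transfected HepG2 cells, 24 h exposure. Curves fitted both directions versus DMSO.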

[7] = ATG_AP_2_CIS: Attagene CIS-FACTORIAL HepG2 Assay for human Activator Protein 2 (AP-2) (AID 2282932); details: HepG2 AP-2 cis-reporter, Attagene transcription factor profiling; actives raise or lower the signal
How it was run: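 Read-out: fluorescent reporter mRNA via RT-PCR and capillary electrophoresis, 24 h post-dose in transiently transfected HepG2. Endogenous factors drive cis-promoter reporters; gain or loss of signal fitted bidirectionally against DMSO.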

[8] = ATG_BRE_CIS: Attagene CIS-FACTORIAL HepG2 Assay for human Bone Morphogenetic Protein (BMP) Response Element (BRE) (AID 2282933); details: HepG2 BMP response element reporter, Attagene transcription factor profiling; actives raise or lower the signal
How it was run: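 Fluorescence-labelled reporter cDNA fragments, separated by capillary electrophoresis, gave the signal for this component of a 52-readout multiplex. HepG2 cells were transfected, exposed to chemicals for 24 h, and compared with DMSO using bidirectional fitting.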

[9] = molecular target: Transcription factor E2F1 (Homo sapiens) (UniProt Q01094); experiment: ATG_E2F_CIS: Attagene CIS-FACTORIAL HepG2 Assay for human E2F Transcription Factor 1 (AID 2282935); details: HepG2 Attagene cis-reporter, E2F reporter RNA transcripts; actives raise or lower the signal
How it was run: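 Transient MRTU transfection of HepG2; 24 h compound exposure; RNA → oligo(dT) RT → PCR → FAM label → HpaI cut → CE fluorescence. Gain/loss of signal fit against DMSO.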

[10] = molecular target: Retinoic acid receptor alpha (Homo sapiens) (UniProt P10276); experiment: ATG_DR5_RAR_CIS: Attagene CIS-FACTORIAL HepG2 Assay for human Retinoic Acid Receptor Alpha (RARE), DR5 submotif (AID 2282934); details: HepG2 Attagene cis-factorial RARE DR5 reporter, mRNA; actives raise or lower the signal
How it was run: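 Read-out: DR5-driven reporter transcript measured by RT-PCR, 6-FAM primer extension, HpaI digest and capillary electrophoresis. Human HepG2 liver cells carry transiently transfected cis-element reporter constructs; dosing lasts 24 h. Gain or loss of signal fitted against DMSO baseline.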

Sequence of CCAAT/enhancer-binding protein beta (Homo sapiens) (P17676 whole entry, looked up): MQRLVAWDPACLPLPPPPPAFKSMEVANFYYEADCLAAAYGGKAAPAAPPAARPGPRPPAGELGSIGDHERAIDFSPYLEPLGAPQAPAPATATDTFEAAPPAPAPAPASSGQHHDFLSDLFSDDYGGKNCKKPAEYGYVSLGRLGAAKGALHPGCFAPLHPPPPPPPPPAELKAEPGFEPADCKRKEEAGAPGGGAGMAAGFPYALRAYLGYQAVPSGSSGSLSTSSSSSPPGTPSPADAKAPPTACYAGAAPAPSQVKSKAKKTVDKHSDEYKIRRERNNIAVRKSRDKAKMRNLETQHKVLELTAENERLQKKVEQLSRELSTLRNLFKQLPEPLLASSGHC
Sequence of Transcription factor E2F1 (Homo sapiens) (Q01094 whole entry, looked up): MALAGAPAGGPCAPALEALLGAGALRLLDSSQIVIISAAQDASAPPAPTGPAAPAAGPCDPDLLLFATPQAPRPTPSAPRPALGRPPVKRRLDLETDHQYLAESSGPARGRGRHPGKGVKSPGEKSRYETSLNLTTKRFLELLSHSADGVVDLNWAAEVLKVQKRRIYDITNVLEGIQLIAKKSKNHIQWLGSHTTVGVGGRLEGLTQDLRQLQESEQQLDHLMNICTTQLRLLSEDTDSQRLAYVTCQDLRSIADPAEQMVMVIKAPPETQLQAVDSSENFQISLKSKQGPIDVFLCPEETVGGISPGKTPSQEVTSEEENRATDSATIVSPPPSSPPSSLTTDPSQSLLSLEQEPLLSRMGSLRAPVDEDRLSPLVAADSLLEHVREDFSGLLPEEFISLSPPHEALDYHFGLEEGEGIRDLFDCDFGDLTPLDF
Sequence of Aryl hydrocarbon receptor (Homo sapiens) (P35869 whole entry, looked up): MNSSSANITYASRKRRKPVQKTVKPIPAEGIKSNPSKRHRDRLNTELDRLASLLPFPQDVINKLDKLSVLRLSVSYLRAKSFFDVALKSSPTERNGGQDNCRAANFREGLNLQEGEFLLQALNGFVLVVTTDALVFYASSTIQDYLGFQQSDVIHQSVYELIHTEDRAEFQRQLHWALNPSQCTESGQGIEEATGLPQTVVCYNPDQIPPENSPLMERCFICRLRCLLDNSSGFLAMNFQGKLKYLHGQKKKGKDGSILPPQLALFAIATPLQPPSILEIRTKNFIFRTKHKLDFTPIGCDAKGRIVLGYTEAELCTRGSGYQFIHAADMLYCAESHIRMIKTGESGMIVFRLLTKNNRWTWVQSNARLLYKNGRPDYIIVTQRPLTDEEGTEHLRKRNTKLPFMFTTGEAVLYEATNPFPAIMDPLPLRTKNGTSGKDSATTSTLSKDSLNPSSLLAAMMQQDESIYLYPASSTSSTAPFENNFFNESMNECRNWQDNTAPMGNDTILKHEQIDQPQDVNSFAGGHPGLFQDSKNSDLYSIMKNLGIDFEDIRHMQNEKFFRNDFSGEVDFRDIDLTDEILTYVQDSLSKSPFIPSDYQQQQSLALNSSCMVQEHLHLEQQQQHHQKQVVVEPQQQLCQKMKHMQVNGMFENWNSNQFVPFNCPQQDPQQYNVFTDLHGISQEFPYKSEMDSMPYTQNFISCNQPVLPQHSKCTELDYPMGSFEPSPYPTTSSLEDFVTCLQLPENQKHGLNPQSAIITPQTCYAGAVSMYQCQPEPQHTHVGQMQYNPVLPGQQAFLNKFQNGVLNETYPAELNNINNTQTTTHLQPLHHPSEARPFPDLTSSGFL
Sequence of Retinoic acid receptor alpha (Homo sapiens) (P10276 whole entry, looked up): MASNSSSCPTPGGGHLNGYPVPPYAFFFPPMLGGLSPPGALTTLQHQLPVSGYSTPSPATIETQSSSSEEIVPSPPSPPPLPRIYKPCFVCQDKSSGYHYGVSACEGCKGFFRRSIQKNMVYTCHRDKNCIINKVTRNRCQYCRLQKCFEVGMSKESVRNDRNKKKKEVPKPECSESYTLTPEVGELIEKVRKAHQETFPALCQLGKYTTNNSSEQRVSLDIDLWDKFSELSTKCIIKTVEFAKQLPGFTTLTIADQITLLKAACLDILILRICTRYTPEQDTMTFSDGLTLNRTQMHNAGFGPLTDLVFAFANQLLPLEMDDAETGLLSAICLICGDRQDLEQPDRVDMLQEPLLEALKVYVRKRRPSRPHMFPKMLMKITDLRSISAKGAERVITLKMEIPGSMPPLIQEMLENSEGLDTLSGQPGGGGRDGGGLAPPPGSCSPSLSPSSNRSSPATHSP

Row | SMILES | outcome [1] | outcome [2] | outcome [3] | AC50 [4] | outcome [5] | AC50 [6] | AC50 [7] | outcome [8] | outcome [9] | outcome [4] | AC50 [5] | outcome [6] | outcome [7] | outcome [10] | AC50 [3] | AC50 [8]
1 | O=C(O)c1cccc(C[C@@H]2COc3ccc(OCc4nc5cc(F)ccc5s4)cc3[C@@H]2O)c1 | inactive | inactive | inactive | 100 µM (active) | inactive | 158 µM (active) | 167 µM (active) | inactive | inactive | – | – | – | – | – | – | –
2 | CC[C@H](C)C(=O)O[C@H]1C[C@H](O)C=C2C=C[C@H](C)[C@H](CC[C@@H](O)C[C@@H](O)CC(=O)O)[C@H]21 | inactive | inactive | inactive | – | – | – | – | inactive | inactive | inactive | 68.4 µM (active) | inactive | inactive | – | – | –
3 | CCCCCOC(C)=O | inactive | inactive | inactive | – | inactive | – | – | inactive | inactive | inactive | – | inactive | inactive | inactive | – | –
4 | S=P(N1CC1)(N1CC1)N1CC1 | inactive | inactive | inactive | 157 µM (active) | inactive | – | – | inactive | inactive | inactive | – | inactive | inactive | – | – | –
5 | CC(C)CCCCCCOC(=O)C1CCCCC1C(=O)OCCCCCCC(C)C (stereo not given) | inactive | inactive | inactive | – | – | – | – | inactive | inactive | inactive | 84.8 µM (active) | inactive | inactive | – | – | –
6 | Cc1ccc(S(=O)(=O)NC(=O)NN2CCCCCC2)cc1 | inactive | inactive | inactive | – | inactive | – | – | inactive | inactive | inactive | – | inactive | inactive | inactive | – | –
7 | NCC(F)(F)C(F)(F)C(F)(F)C(F)(F)F | inactive | inactive | inactive | – | inactive | – | – | inactive | inactive | inactive | – | inactive | inactive | – | – | –
8 | OCc1c[nH]c2ccccc12 | inactive | inactive | inactive | 69 µM (active) and 62.6 µM (active) and 49.8 µM (active) | – | 47.2 µM (active) [middle of 5 runs] | – | – | inactive | inactive | – | – | inactive | inactive | 25.1 µM (active) | –
9 | CCn1nc(C)c2c1C(=O)NCC(c1ccc(O)cc1)=N2 | inactive | inactive | inactive | – | inactive | – | – | inactive | inactive | inactive | – | inactive | inactive | – | – | –
10 | FC(F)(F)C(F)(F)C(F)(F)C(F)(F)C(F)(F)C(F)(F)I | inactive | inactive | inactive | – | inactive | – | – | inactive | inactive | inactive | – | inactive | inactive | – | – | –
11 | FC(F)=C(F)C(F)(F)C(F)(F)C(F)(F)C(F)(F)C(F)(F)C(F)(F)F | inactive | inactive | inactive | – | inactive | – | – | inactive | inactive | inactive | – | inactive | inactive | – | – | –
12 | NC(=O)N1c2ccccc2C=Cc2ccccc21 | inactive | inactive | inactive | – | inactive | – | – | inactive | inactive | inactive | – | inactive | inactive | inactive | – | –
13 | c1ccc2ncccc2c1 | inactive | inactive | inactive | – | – | – | – | inactive | inactive | inactive | 41.9 µM (active) | inactive | inactive | – | – | –
14 | Cc1ncc([C@@H](CCCCCCc2ccc3c(n2)NCCC3)CC(=O)O)cn1 | inactive | inactive | inactive | – | inactive | 0.0172 µM (active) | – | inactive | inactive | inactive | – | – | inactive | – | – | –
15 | O=C(Cl)C(F)(F)C(F)(F)C(F)(F)C(=O)Cl | inactive | inactive | inactive | – | inactive | – | – | inactive | inactive | inactive | – | inactive | inactive | – | – | –
16 | COc1cc2c(c(OC)c1OC)-c1ccc(OC)c(=O)cc1[C@@H](NC(C)=O)CC2 | inactive | inactive | – | – | inactive | 0.123 µM (active) | 61.1 µM (active) | – | inactive | inactive | – | – | – | – | 0.0703 µM (active) | 4.6 µM (active)
17 | O=C(NO)C1(NS(=O)(=O)c2ccc(Oc3ccc(F)cc3)cc2)CCOCC1 | inactive | inactive | inactive | – | inactive | – | – | inactive | inactive | inactive | – | inactive | inactive | – | – | –
18 | O=C1CN(N=Cc2ccc([N+](=O)[O-])o2)C(=O)N1 | inactive | inactive | – | – | inactive | 68.5 µM (active) | – | inactive | inactive | inactive | – | – | inactive | – | 45.7 µM (active) | –
19 | OC[C@H]1O[C@@](CO)(O[C@H]2O[C@H](CO)[C@@H](O)[C@H](O)[C@H]2O)[C@@H](O)[C@@H]1O | inactive | inactive | inactive | – | inactive | – | – | inactive | inactive | inactive | – | inactive | inactive | – | – | –
20 | OC(CCl)CCl | inactive | inactive | inactive | – | inactive | – | – | inactive | inactive | inactive | – | inactive | inactive | – | – | –
